# Data published in PubChem BioAssay AID781 (Emory University Molecular Libraries Screening Center, 2007).
# In all, about 220,000 compounds went through this assay and about 1,600 (0.73%) were called active.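 Rule for the calls: active = inhibition above about 70% (limit read from the data); inactive = the rest.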 For the sample, actives were picked, then their nearest neighbours and some compounds at random.
# Target: 14-3-3 protein zeta/delta (Bos taurus) (UniProt P63103)
# Experiment: inhibitors of 14-3-3 zeta/Bad binding, primary screen, biochemical, TR-FRET, bovine 14-3-3 zeta (AID 781);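 note: 0% = full 14-3-3 plus peptide FRET controls and 100% = background without 14-3-3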
# Conditions: TR-FRET 14-3-3zeta/Dy647-pBad peptide displacement, 1 h; at 21.7 µM; stronger effect = higher value
# Chain of 14-3-3 protein zeta/delta (Bos taurus) (P63103 whole entry, looked up): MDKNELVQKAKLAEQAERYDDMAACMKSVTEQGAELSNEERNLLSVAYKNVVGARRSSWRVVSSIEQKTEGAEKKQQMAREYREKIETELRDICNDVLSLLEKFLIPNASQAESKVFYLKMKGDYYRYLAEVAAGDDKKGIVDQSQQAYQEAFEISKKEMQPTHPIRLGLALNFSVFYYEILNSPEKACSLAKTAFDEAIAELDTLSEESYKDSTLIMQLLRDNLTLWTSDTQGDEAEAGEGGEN
row,SMILES,inhibition
1,Cn1cc(/C=C/C(=O)N2CCCC(C(=O)c3ccc(C(F)(F)F)cc3)C2)cn1 (configuration not stated),-7.47% (inactive)
2,NC(=O)c1c(NC(=O)CSc2nnc(-c3ccco3)n2N)sc2c1CCCC2,-2.7% (inactive)
3,Cc1ccc(OCC(=O)Nc2ccccc2Sc2ccc(Cl)cc2)c([N+](=O)[O-])n1,71.7% [fluorescence artefact?] (active)
4,Cn1nnnc1SCc1cc(=O)[nH]c2ccccc12,8.32% (inactive)
5,CCCc1nc(-c2cc3cc(C)ccc3[nH]c2=O)no1,-0.29% (inactive)
6,CN1c2ccccc2-c2nc3ccccc3n2C1c1ccco1 (configuration not stated),-9.91% (inactive)
7,CCOc1ccc(S(=O)(=O)NCC2CCCO2)cc1 (configuration not stated),90.7% (active)
8,CN(CC(=O)N1CCN(c2ccccc2)CC1)S(=O)(=O)c1cccs1,-17.7% (inactive)
9,O=C(COc1ccccc1)NCCc1nc2ccccc2[nH]1,-2.28% (inactive)
10,CN(C)C(=O)c1coc2nc3ccccc3nc12,1.09% (inactive)
11,COc1cccc(CN(C)CC(=O)Nc2sc3c(c2C#N)CCC3)c1,-5.48% (inactive)
12,CC(C)CNC(=O)COC(=O)/C=C/c1ccccc1[N+](=O)[O-],-3.85% (inactive)
13,O=S1(=O)C=C(SCCN2CCCC2)c2ccccc21,71.3% (active)
14,COc1ccc(N2CCN(Cc3nnc(-c4ccccc4)o3)CC2)cc1,-10.5% (inactive)
15,CC(Sc1nc2c([nH]c3ccccc32)c(=O)n1C)c1ccccc1 (configuration not stated),98.1% (active)
16,COc1ccccc1CNCc1cccs1,0.7% (inactive)
17,OCCN(Cc1ccccc1)Cc1ccc(Cl)cc1,42.7% (inactive)
18,O=C(CCc1ccccc1)NCc1cccnc1,-1.29% (inactive)
19,Cc1nc2nc(SCC(=O)c3ccccc3)[nH]c2cc1Br,-3% (inactive)
20,N#Cc1ccc(C(=O)Nc2nc(-c3cccs3)c(C(=O)C(F)(F)F)s2)cc1,3.51% (inactive)
21,CCOc1ccc(N=C2SC(C(=O)O)CC(=O)N2C)cc1 (configuration not stated),13.2% (inactive)
22,CCCCOc1ccc(CON(C(C)=O)C(C)=O)cc1Cl,3% (inactive)
23,CCOC(=O)c1c(NC(=O)c2cccs2)sc(C)c1C,10.5% (inactive)

row,SMILES,inhibition
1,O=C(Nc1ccccc1)N1CCN(Cc2ccccc2)CC1,77.4% (active)
2,CC(C)C(=O)NCc1cc(-c2ccc(Cl)cc2)no1,9.14% (inactive)
3,COC(=O)CNC(=O)c1ccc2c(c1)S(=O)(=O)c1ccccc1C2=O,2.96% (inactive)
4,CC(=O)c1ccc(NC(=O)c2ccc3c(Cl)c4c(nc3c2)CCCC4)cc1,73.9% (active)
5,CCc1ccccc1NC(=O)CN(C)C(=O)COc1ccc(C)nc1[N+](=O)[O-],-17.4% (inactive)
6,Cc1cc(NC(=O)c2cnn3cccnc23)n(-c2ccccc2)n1,7.08% (inactive)
7,C=CCn1c(N)c(C(=O)OCC(C)C)c2nc3ccccc3nc21,79.3% [fluorescence artefact?] (active)
8,Cc1nn(CC#N)c(=O)n1N(C)c1ncc(C(F)(F)F)cc1Cl,-20.5% (inactive)
9,Cc1onc(-c2ccccc2)c1C(=O)N=C(N)c1ccc(Cl)cc1,-6.58% (inactive)
10,COc1cc(C(=O)N(Cc2ccc(N(C)C)cc2)C2CCS(=O)(=O)C2)cc(OC)c1OC (configuration not stated),94.9% (active)
11,O=C(Nc1ccc(Cl)cn1)c1ccc2c(c1)OCCO2,7.42% (inactive)
12,Fc1ccc(N2CCN(Cc3cnc(Oc4ccc(Br)cc4)s3)CC2)cc1,-11.7% (inactive)
13,Nc1ccc2nc3c(=O)[nH]c(=S)[nH]c3nc2c1,83.5% (active)
14,CCCCn1c(=S)[nH]c2ccccc2c1=O,10.7% (inactive)
15,CCOCN(C(=O)Cn1c(C(C)O)nc2ccccc21)c1c(C)cccc1CC (configuration not stated),-12.3% (inactive)
16,O=C(NC(=S)N1CCN(Cc2ccccc2)CC1)c1ccccc1,-19.4% (inactive)
17,COc1ccc(CNC(=O)C2CCN(S(C)(=O)=O)CC2)cc1,-4.78% (inactive)
18,COc1ccc(-n2nc(C(=O)Nc3cc(OC)c(OC)c(OC)c3)c3ccccc3c2=O)c(OC)c1,2.29% (inactive)
19,CN(C)S(=O)(=O)c1cccc(-c2nn(-c3ccccc3)cc2/C=C2\SC(=S)N(CC(=O)O)C2=O)c1,12% (inactive)
20,COCCCNCC(=O)Nc1sc(C)c(C)c1C(=O)OC,78.7% (active)
21,Cc1nnc(SCCCCSc2nnc(C)c(=O)[nH]2)[nH]c1=O,-6.9% (inactive)
22,NC1=NC(=O)S/C1=C\c1ccc(O)cc1,-5.85% (inactive)
23,Cc1ccc(C(C)NC(=O)Cn2nc(C)c([N+](=O)[O-])c2C)cc1 (configuration not stated),5.36% (inactive)

row,SMILES,inhibition
1,CCC1CO/C(=C(\C(=C(Cl)Cl)N2CCOCC2)[N+](=O)[O-])N1 (configuration not stated),93.7% (active)
2,CCCCOc1ccc(N(CC(=O)NC(C)C)C(=O)CCC(=O)Nc2ccccn2)cc1,-8.63% (inactive)
3,O=C(COC(=O)Cn1cnc2ccccc2c1=O)NCC12CC3CC(CC(C3)C1)C2,1.53% (inactive)
4,COCCCNC(=S)NCCNc1nc2cc(C)c(C)cc2cc1C#N,-7.08% (inactive)
5,C[C@@H]1C[C@@H]2O[C@H]2/C=C\C=C\C(=O)Cc2c(Cl)c(O)cc(O)c2C(=O)O1,-2.99% (inactive)
6,CCN(CC)CC(=O)Nc1sc2c(c1C(=O)c1ccccc1C)CCC2,-10.9% (inactive)
7,O=C(Nc1ccccc1Cl)c1ccccc1S(=O)(=O)c1ccccc1[N+](=O)[O-],5.14% (inactive)
8,Nc1nnc(SCCN2C(=O)c3ccccc3S2(=O)=O)s1,5.12% (inactive)
9,CCN(c1ccccc1)S(=O)(=O)c1ccc(N)cc1,71.9% (active)
10,Cc1ccsc1/C=N/NC(=O)Cc1cc(=O)[nH][nH]1,-22.4% (inactive)
11,COc1cc(OC)c(/C=N/NC(=O)c2ccc([N+](=O)[O-])cc2)cc1Br,5.09% (inactive)
12,OC(c1ccccc1)C(CN1CCOCC1)c1ccccc1 (configuration not stated),6.57% (inactive)
13,COc1ccc(C(=O)N(Cc2ccc(N(C)C)cc2)C2CCS(=O)(=O)C2)cc1 (configuration not stated),-0.9% (inactive)
14,O=C(CSc1ccsc1[N+](=O)[O-])N1CCCCC1,-7.81% (inactive)
15,COc1ccc(-c2csc(Cc3nc(O)cs3)n2)cc1,-15.6% (inactive)
16,CCC(Oc1ccccc1)C(=O)NCc1cccnc1 (configuration not stated),-2.17% (inactive)
17,S=C(Nc1ccc2c(c1)OCO2)N1CCCC1,-2.2% (inactive)
18,CCOC(=O)C1CCN(S(=O)(=O)c2cc(F)ccc2OC)CC1,-7.19% (inactive)
19,CC(C)Nc1nnc(SCC(=O)/C=C2\N(C)c3ccccc3C2(C)C)s1,0.42% (inactive)
20,COC(=O)Cc1nc2ccccc2[nH]1,78.5% (active)
21,CC1(C)OC(=O)C(=CNC(CO)C(=O)O)C(=O)O1 (configuration not stated),12.2% (inactive)
22,O=c1c(-c2ccccc2)coc2c(CN3CCOCC3)c(O)ccc12,81.7% (active)
23,O=c1c(-c2ccccc2)coc2cc(O)ccc12,4.45% (inactive)

row,SMILES,inhibition
1,COc1ccc(NC(=S)N2CCc3cc(OC)c(OC)cc3C2)cc1,-0.16% (inactive)
2,COc1ccc(C)cc1S(=O)(=O)Nc1cccc(Cl)c1Cl,-10% (inactive)
3,Cc1[nH]nc(SCC(=O)NCC(C)C)c1[N+](=O)[O-],94% (active)
4,O=C(CN1C(=O)NC2(CCCCCC2)C1=O)NC1CC1,8.5% (inactive)
5,COc1cc(NC(=O)c2cncc(-c3ccc(C#N)cc3)c2)cc(C(=O)Nc2cccc(C(F)(F)F)c2)c1,23% (inactive)
6,S=c1[nH]nc(-c2ccccc2)n1/N=C/c1c[nH]c2ccccc12,-8.9% (inactive)
7,O=C(Nc1ccc(Cl)cn1)c1cnn2cccnc12,81.6% (active)
8,CCN(CC)CCNCC(=O)Nc1ccc(Oc2ccccc2)cc1,20.5% (inactive)
9,CN(c1ccccc1)S(=O)(=O)c1cc(C(=O)Nc2nc3ccccc3[nH]2)ccc1Cl,1.7% (inactive)
10,Cc1ccc(C(=O)OC(C)CN2CCOCC2)cc1 (configuration not stated),-4.58% (inactive)
11,Cc1cccc(C(=O)Nc2ccc3c(c2)C(=O)N(CC(C)C)C3=O)c1,-3.81% (inactive)
12,Cc1ccc(CN2CCN(Cc3ccc(OCCO)cc3)CC2CCO)o1 (configuration not stated),-4.12% (inactive)
13,O=C(CN1CCN(C2CCCCC2)CC1)Nc1ccccc1N1CCCCC1,72.6% (active)
14,COc1ccc(-c2csc(NC(=O)c3ccc(N4C(=O)CCC4=O)cc3)n2)cc1OC,-4.66% (inactive)
15,CCc1cc2c(NC3CCCC3)ncnc2s1,12.9% (inactive)
16,Cc1ccc2[nH]c3c(=O)n(Cc4ccccn4)cnc3c2c1,-4.28% (inactive)
17,O=c1[nH]c(=S)[nH]c2[nH]c(=S)[nH]c12,73.3% (active)
18,COc1ccc(C(=O)Nc2cccnc2)cc1C(=O)Nc1cccnc1,2.89% (inactive)
19,COc1ccc(N2CCN(C(=O)c3ccc4c(Cl)c5c(nc4c3)CCCC5)CC2)cc1,-10.1% (inactive)
20,Cc1ccc(OCC(=O)NC(C)c2ccccc2)c([N+](=O)[O-])n1 (configuration not stated),7.44% (inactive)
21,O=C(Nc1ccc([N+](=O)[O-])cc1)C1(c2ccccc2)CCOCC1,-1.28% (inactive)
22,Cn1c(N)c(C(=O)COC(=O)c2ccccc2NCc2ccco2)c(=O)n(C)c1=O,0.84% (inactive)
23,COC(=O)c1c(NC(=O)c2c(Cl)cnn2C)sc(C)c1C,-11.9% (inactive)
